Drawing on PubChem BioAssay, this text covers growth inhibition, inhibition and outcome for 19 molecules.

Experiment [1] can be described thus: antimalarial activity against Dd2 strain (AID 2302;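 active = growth inhibition above 50% at the single 2 µM test dose, taken to imply half-maximal potency below 2 µM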;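 note: 0% = DMSO untreated growth and 100% = chloroquine plus artemisinin killed control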). The conditions noted are these: P. falciparum Dd2 in RBCs, LDH growth readout, 72 h; at 2 µM; stronger effect = higher value.
Experiment [2] in a line: human hepatoma cell viability loss – ATP luminescence, cytotoxicity control for P. falciparum antimalarial project, primary screen (AID 2303;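 active = inhibition above 50%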;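 note: 0% = DMSO wells and 100% = digitonin-killed cells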). The conditions noted are these: HepG2 viability, 24-48 h, at 10 µM, stronger effect = higher value.
The target of experiment [3] is L-lactate dehydrogenase (Plasmodium falciparum (isolate CDC / Honduras)) (UniProt Q27743). The experiment in a line: PfLDH activity inhibition – cell lysate, 3D7 strain, counter-screen for P. falciparum growth inhibition project (AID 2304).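 Note: 0% = vehicle and 100% = reference inhibitor.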 The note with it: P. falciparum 3D7 crude extract, LDH APAD/NBT absorbance; at 2 µM; stronger effect = higher value.
L-lactate dehydrogenase (Plasmodium falciparum (isolate CDC / Honduras)), sequence (Q27743 whole entry, looked up): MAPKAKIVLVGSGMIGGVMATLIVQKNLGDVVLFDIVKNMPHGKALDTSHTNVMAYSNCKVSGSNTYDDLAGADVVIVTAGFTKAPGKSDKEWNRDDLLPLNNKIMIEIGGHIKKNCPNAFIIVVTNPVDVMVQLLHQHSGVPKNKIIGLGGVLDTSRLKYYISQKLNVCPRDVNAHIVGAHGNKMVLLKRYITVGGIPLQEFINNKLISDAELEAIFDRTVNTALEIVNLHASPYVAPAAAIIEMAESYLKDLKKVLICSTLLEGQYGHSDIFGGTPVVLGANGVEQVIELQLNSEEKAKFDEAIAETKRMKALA
Experiment [4] can be described thus: inhibition of 3D7 malaria parasite growth – strain 3D7 (AID 2306).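 Note: 0% = DMSO wells and 100% = chloroquine plus artemisinin control wells.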 The conditions noted are these: P. falciparum 3D7 erythrocytic growth, LDH absorbance, 72 h; at 2 µM; stronger effect = higher value.
The target in experiment [5] is Calcium-dependent protein kinase 1 (Plasmodium falciparum (isolate 3D7)) (UniProt P62344). In words: PfCDPK1 kinase inhibitors, biochemical, TCAMS library (AID 1159585; cut-off not given, nearly all actives have IC50 up to about 0.98 µM;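 note: inhibitors leave more ATP so luminescence rises with inhibition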). The note with it: recombinant PfCDPK1, Kinase-Glo ATP depletion luminescence.
Calcium-dependent protein kinase 1 (Plasmodium falciparum (isolate 3D7)), sequence (P62344 whole entry, looked up): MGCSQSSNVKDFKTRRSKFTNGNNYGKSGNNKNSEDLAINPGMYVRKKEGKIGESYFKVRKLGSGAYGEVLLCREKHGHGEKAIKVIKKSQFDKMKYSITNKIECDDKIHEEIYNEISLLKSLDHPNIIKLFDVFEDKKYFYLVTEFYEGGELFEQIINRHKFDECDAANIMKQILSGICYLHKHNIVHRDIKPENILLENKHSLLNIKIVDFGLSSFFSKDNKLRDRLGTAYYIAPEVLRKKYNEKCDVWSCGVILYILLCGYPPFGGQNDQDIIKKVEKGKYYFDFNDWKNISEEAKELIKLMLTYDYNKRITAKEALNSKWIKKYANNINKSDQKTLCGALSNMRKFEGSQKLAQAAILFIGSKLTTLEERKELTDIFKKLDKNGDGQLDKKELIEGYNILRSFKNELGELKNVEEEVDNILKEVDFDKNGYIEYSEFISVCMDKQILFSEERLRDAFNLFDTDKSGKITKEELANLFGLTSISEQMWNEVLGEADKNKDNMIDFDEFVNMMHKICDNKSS
Experiment [6] has as its target Plasmodium falciparum protein kinase 6 (PK6, PF3D7_1337100) (UniProt Q8IDW1). In words: PfPK6 kinase inhibitors, biochemical, TCAMS library (AID 1159586). The conditions noted are these: recombinant PfPK6, Kinase-Glo ATP depletion luminescence.
The target of experiment [7] is Protein kinase 7 (PK7), Plasmodium falciparum 3D7 (PF3D7_0213400) (UniProt Q7YTF7). The experiment in a line: inhibition of Plasmodium PK7 catalytic activity – biochemical, TCAMS antimalarial set, Kinase-Glo luminescence (AID 1159587). The conditions noted are these: recombinant PfPK7, Kinase-Glo ATP depletion luminescence.
Protein kinase 7 (PK7), Plasmodium falciparum 3D7 (PF3D7_0213400), sequence (Q7YTF7 1-343): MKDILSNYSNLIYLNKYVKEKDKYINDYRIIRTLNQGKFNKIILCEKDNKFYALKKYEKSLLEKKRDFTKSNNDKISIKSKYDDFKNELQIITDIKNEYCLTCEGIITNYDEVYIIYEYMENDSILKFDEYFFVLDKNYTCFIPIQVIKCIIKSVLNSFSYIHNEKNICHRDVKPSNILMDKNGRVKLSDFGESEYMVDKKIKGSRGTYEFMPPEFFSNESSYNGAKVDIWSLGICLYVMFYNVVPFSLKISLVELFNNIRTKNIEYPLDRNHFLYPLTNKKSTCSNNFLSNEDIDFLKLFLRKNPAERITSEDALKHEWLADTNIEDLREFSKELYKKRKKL
Experiment [8] deals with Calcium-dependent protein kinase 4 (Plasmodium falciparum (isolate 3D7)) (UniProt Q8IBS5). The experiment in a line: PfCDPK4 kinase inhibitors, biochemical, TCAMS library (AID 1159588; cut-off not given, nearly all actives have IC50 up to about 0.91 µM). The note with it: recombinant PfCDPK4, Kinase-Glo ATP depletion luminescence.
Calcium-dependent protein kinase 4 (Plasmodium falciparum (isolate 3D7)), sequence (Q8IBS5 whole entry, looked up): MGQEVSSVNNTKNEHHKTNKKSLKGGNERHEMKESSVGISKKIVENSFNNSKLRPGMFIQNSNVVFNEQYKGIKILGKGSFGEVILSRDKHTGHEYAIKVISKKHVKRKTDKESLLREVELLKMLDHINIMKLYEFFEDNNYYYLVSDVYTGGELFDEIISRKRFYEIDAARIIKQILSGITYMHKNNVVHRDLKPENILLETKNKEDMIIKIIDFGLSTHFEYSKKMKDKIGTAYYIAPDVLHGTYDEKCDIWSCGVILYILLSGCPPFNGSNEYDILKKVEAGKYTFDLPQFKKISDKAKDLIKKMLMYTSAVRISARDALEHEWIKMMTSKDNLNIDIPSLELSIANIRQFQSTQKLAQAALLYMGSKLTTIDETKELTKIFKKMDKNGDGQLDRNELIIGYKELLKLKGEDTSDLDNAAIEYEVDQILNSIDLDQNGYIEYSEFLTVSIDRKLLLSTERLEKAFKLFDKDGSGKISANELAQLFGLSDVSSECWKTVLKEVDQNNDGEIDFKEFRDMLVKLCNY

Each structure is given as a SMILES string. A number with no mark means an inactive call. For some assays here: Measured potencies and affinities stand elsewhere. Calls of active or inactive are those of the source. Unless noted, the rule behind the calls is not given here.

Plasmodium falciparum protein kinase 6 (PK6, PF3D7_1337100), sequence (Q8IDW1 1-305): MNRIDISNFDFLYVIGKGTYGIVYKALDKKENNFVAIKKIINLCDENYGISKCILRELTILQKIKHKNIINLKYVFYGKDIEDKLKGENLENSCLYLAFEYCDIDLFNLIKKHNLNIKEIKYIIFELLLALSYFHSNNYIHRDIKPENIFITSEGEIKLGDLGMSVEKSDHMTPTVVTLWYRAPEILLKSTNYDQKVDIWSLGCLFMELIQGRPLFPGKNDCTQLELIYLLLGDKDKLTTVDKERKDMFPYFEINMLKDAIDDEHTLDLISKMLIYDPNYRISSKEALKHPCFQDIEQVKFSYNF

Take `CCCCCN1CCC(NS(=O)(=O)c2cccc(C(=O)Nc3ccc(C(F)(F)F)cc3)c2)C1` (configuration not stated): the growth inhibition was 5% in experiment [1] and 95% (active) in experiment [4]. Further, the values for the inhibition in experiment [2] and in experiment [3] were 45% and -3%, respectively. Also, the result in experiment [5], in experiment [6], in experiment [7] and in experiment [8] was inactive.
As to `CCNc1cc(C)nc(Nc2ccc(NC(=O)c3c(F)cccc3Cl)cc2)n1`, the results for the growth inhibition in experiment [1] and in experiment [4] were 89% (active) and 102% (active), respectively. Further, the inhibition was 49% in experiment [2] and -4% in experiment [3]. In addition, the outcome in experiment [5], in experiment [6], in experiment [7] and in experiment [8] was inactive.
As to `O=C(Nc1ccccc1-c1nc2ccccc2s1)C(Cl)(Cl)Cl`, the growth inhibition was 99% (active) in experiment [1] and 97% (active) in experiment [4]. Besides, the inhibition in experiment [2] is 12%; in experiment [3], -7%. Also, the result in experiment [5], in experiment [6], in experiment [7] and in experiment [8] was inactive.
Consider `CN(/N=C/C=C/c1ccc(Cl)cc1)c1nc(NCCc2ccc(O)cc2)nc(N2CCNCC2)n1`, for which the growth inhibition is 69% (active) in experiment [1] and 92% (active) in experiment [4]. Besides, the figures for the inhibition in experiment [2] and in experiment [3] were 14% and 1%, respectively. Also, the result in experiment [5], in experiment [6], in experiment [7] and in experiment [8] was inactive.
Regarding `COc1cc(CCCOc2c(N)nc(N)nc2N)cc(OC)c1OC`, the results for the growth inhibition in experiment [1] and in experiment [4] were 0% and 88% (active), respectively. The inhibition in experiment [2] was 8%; in experiment [3], 2%. For the same molecule, the outcome in experiment [5], in experiment [6], in experiment [7] and in experiment [8] was inactive.
For `C=CCNS(=O)(=O)c1ccc(NC(=O)C(C)Oc2ccc([N+](=O)[O-])cc2)cc1` (configuration not stated), the growth inhibition in experiment [1] is 100% (active); in experiment [4] it was 101% (active). Further, the inhibition is 14% in experiment [2] and -3% in experiment [3]. Moreover, the result in experiment [5], in experiment [6], in experiment [7] and in experiment [8] was inactive.
On to `O=C(/C=C/c1ccc(Cl)c(Cl)c1)NCCCCCN1CCC(CCCNC(=O)Nc2ccc(C(F)(F)F)cc2)CC1`, for which the growth inhibition in experiment [1] is 19%; in experiment [4], 91% (active). In addition, the inhibition in experiment [2] was -2%; in experiment [3] it was -7%. For the same molecule, the outcome in experiment [5], in experiment [6], in experiment [7] and in experiment [8] was inactive.
With `OCCCCCCN=Cc1[nH]c(=S)sc1O`, the growth inhibition in experiment [1] is 1%; in experiment [4] it was 91% (active). In addition, the inhibition in experiment [2] was 7%; in experiment [3], 4%. In addition, the outcome in experiment [5], in experiment [6], in experiment [7] and in experiment [8] was inactive.
On to `N=c1c2c(n(Cc3ccccc3)c3c1CCC3)CCCC2`, for which the growth inhibition in experiment [1] was 39%; in experiment [4] it was 86% (active). Also, the inhibition was 4% in experiment [2] and -4% in experiment [3]. For the same molecule, the outcome in experiment [5], in experiment [6], in experiment [7] and in experiment [8] was inactive.
`C=CCn1c(C)cc(C(=O)COc2ccc(S(=O)(=O)N3CCOCC3)cc2[N+](=O)[O-])c1C`: the growth inhibition is 5% in experiment [1] and 94% (active) in experiment [4]. Further, the results for the inhibition in experiment [2] and in experiment [3] were 0% and 3%, respectively. Further, the outcome in experiment [5], in experiment [6], in experiment [7] and in experiment [8] was inactive.
As for `c1cc2nc(CCc3nc4ccc(C5=N[C@H]6CCCC[C@H]6N5)cc4[nH]3)[nH]c2cc1C1=N[C@@H]2CCCC[C@@H]2N1`, the growth inhibition was 96% (active) in experiment [1] and 93% (active) in experiment [4]. Besides, the inhibition in experiment [2] was 3%; in experiment [3] it was -2%. For the same molecule, the outcome in experiment [5], in experiment [6], in experiment [7] and in experiment [8] was inactive.
Take `CN1CCN(c2ccnc3ccc(NC(=O)Cc4cccc(Cl)c4Cl)cc23)CC1`: the values for the growth inhibition in experiment [1] and in experiment [4] were 64% (active) and 102% (active), respectively. Besides, the inhibition in experiment [2] was 8%; in experiment [3], 3%. The outcome in experiment [5], in experiment [6], in experiment [7] and in experiment [8] was inactive.
For the molecule `O=C(Nc1ccc(C(F)(F)F)cc1)c1ccc(S(=O)(=O)NC2CCCN(CC3CCCCC3)C2)cc1` (configuration not stated), the growth inhibition in experiment [1] was -1%; in experiment [4], 99% (active). For the same molecule, the inhibition was 45% in experiment [2] and -5% in experiment [3]. The result in experiment [5], in experiment [6], in experiment [7] and in experiment [8] was inactive.
On to `CCOc1ccc2c(NN=Cc3c4ccccc4cc4ccccc34)cc(C)nc2c1`, for which the growth inhibition in experiment [1] is 94% (active); in experiment [4] it was 90% (active). Also, the inhibition in experiment [2] was -4%; in experiment [3], 0%. Also, the result in experiment [5], in experiment [6], in experiment [7] and in experiment [8] was inactive.
As for `COc1ccc(Nc2nccc(N3CCC(NC(=O)Nc4cccc(C(C)=O)c4)C3)n2)cc1` (configuration not stated), the growth inhibition in experiment [1] was 79% (active); in experiment [4], 98% (active). Moreover, the inhibition in experiment [2] is 29%; in experiment [3], -11%. Besides, the outcome in experiment [5], in experiment [6], in experiment [7] and in experiment [8] was inactive.
Regarding `O=C(Nc1ccc2ccccc2c1)c1ccc(CN2CCC(Cc3ccccc3)CC2)cc1`, the growth inhibition was 10% in experiment [1] and 95% (active) in experiment [4]. The results for the inhibition in experiment [2] and in experiment [3] were 38% and -8%, respectively. Further, the outcome in experiment [5], in experiment [6], in experiment [7] and in experiment [8] was inactive.
For `COc1cc(NC(=O)N2CCOC(CCN3CCC4(CCc5ccccc54)CC3)(c3ccc(Cl)c(Cl)c3)C2)cc(OC)c1` (configuration not stated), the growth inhibition was 50% (active) in experiment [1] and 87% (active) in experiment [4]. The inhibition was 29% in experiment [2] and 3% in experiment [3]. Also, the result in experiment [5], in experiment [6], in experiment [7] and in experiment [8] was inactive.
As to `OCC1CCN(Cc2cccc(-c3ccc(-c4nc5ccc(C(F)(F)F)cc5[nH]4)cc3)c2)CC1`, the values for the growth inhibition in experiment [1] and in experiment [4] were 95% (active) and 101% (active), respectively. Further, the inhibition in experiment [2] was 25%; in experiment [3] it was -3%. Moreover, the outcome in experiment [5], in experiment [6], in experiment [7] and in experiment [8] was inactive.
As to `CCCCCCc1cc2cc(-c3csc(C=Cc4ccccc4)n3)c(=O)oc2cc1O`, the values for the growth inhibition in experiment [1] and in experiment [4] were 75% (active) and 96% (active), respectively. Also, the inhibition was 17% in experiment [2] and 2% in experiment [3]. The result in experiment [5], in experiment [6], in experiment [7] and in experiment [8] was inactive.
